Source: the supplement of paper PMC13380429

Test system: Vero E6 infected with SARS-CoV-2
Test: inhibition of SARS-CoV-2 cytopathic effect; higher = more antiviral protection, active = above 15
Details: 48 h

Measured: inhibition of SARS-CoV-2 cytopathic effect

COc1cc2c(Oc3ccc4[nH]c(C)cc4c3F)ccnc2cc1OCC1(N)CC1 [anlotinib]
inactive: 1 nM 1.84% | 8.33 nM -1.41% | 100 nM 1.56% | 833.33 nM 1.39% | 10000 nM -7.82%

CC(=O)c1c(O)cc(C)oc1=O [dehydroacetic-acid]
inactive: 1 nM 2.87% | 8.33 nM 3.44% | 100 nM 2.94% | 833.33 nM 2.97% | 10000 nM 3.07%

Fc1ccc(-c2nc3n(c2-c2ccncc2)CCS3)cc1
inactive: 1 nM 1.58% | 8.33 nM -0.78% | 100 nM -1.15% | 833.33 nM -1.03% | 10000 nM -1.09%

CC[C@H]1OC(=O)C[C@@H](O)[C@H](C)[C@@H](O[C@@H]2O[C@H](C)[C@@H](O[C@H]3C[C@@](C)(O)[C@@H](O)[C@H](C)O3)[C@H](N(C)C)[C@H]2O)[C@@H](CC=O)C[C@@H](C)C(=O)/C=C/C(C)=C/[C@@H]1CO[C@@H]1O[C@H](C)[C@@H](O)[C@@H](OC)[C@H]1OC
inactive: 1 nM -4.49% | 8.33 nM -1.15% | 100 nM -2.1% | 833.33 nM -0.46% | 10000 nM 4.02%

CCc1c(C(=O)C(N)=O)c2c(OCC(=O)O)cccc2n1Cc1ccccc1 [varespladib]
inactive: 1 nM 2.9% | 8.33 nM -0.54% | 100 nM 1.35% | 833.33 nM 1.32% | 10000 nM 0.87%

COc1cc(-c2ccc(=O)[nH]n2)ccc1OC(F)F [zardaverine]
inactive: 1 nM 0.13% | 8.33 nM 1.54% | 100 nM 0.67% | 833.33 nM 0.7% | 10000 nM 2.13%
